Source: PubChem
In the library only some 3.4% were active in any assay of this set; here they are far more common.
TEAD-YAP block: TEAD-YAP interaction inhibition; HEK-TIYL cells, TEAD-Gal4/YAP UAS-luciferase luminescence; 640,000 tested, 1.4% active; inhibition, % at 9.12 µM; in the data active means inhibition above about 32%
FBW7 act: activators of human E3 ligase FBW7; normalized activity (activation), % at 26.1 µM; Q969H0; AlphaScreen FBW7–phospho-cyclin E peptide binding, activator screen; 650,000 tested, 0.13% active; AID 1259310; in the data active means normalized activity above about 1.9%;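 further: purified mutant Fbw7 with reduced substrate affinity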
GPR151 activ: activators of human GPR151. Q8TDV0. PathHunter beta-arrestin GPR151 cells, luminescence. activation, % at 11.2 µM. 650,000 tested, 1% active; in the data active means activation above about 4.9%
MITF inh: inhibitors of human MITF; O75030; AlphaScreen MITF homodimerization, bead proximity signal; inhibition, % at 2.6 µM; 650,000 tested, 0.91% active; AID 1259374; in the data active means inhibition above about 50%
MITF confirm: human MITF inhibition, confirmation | 4,700 tested, 16% active | AlphaScreen MITF homodimerization, biotin/His-MITF beads | shares compounds with MITF inh | inhibition, % at 2.6 µM;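 active means inhibition above a cutoff derived from the DMSO control wells, cut at about 28% in these data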;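 further: inhibitors lower the bead chemiluminescence by keeping MITF from dimerizing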
AlphaScreen DR: optically interferes with AlphaScreen signal in dose response. shares compounds with MITF inh. AlphaScreen optical interference counterscreen, cell-free. IC50, µM. 480 tested, 6% active. AID 1259373; call rule not given here
AS interf ctr: optically interferes with AlphaScreen signal; shares compounds with MITF inh; LysRS AlphaScreen counterscreen, signal interference, triplicate; inhibition, % at 2.6 µM; 4,700 tested, 7.6% active; AID 1259376;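 active means inhibition above a cutoff derived from the DMSO control wells, cut at about 30% in these data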
GPR151 confirm: confirmation of human GPR151 activators; shares compounds with GPR151 activ; 6,700 tested, under 10 active; activation, % at 11.2 µM; GPR151 PathHunter beta-arrestin cells, luminescence, 90 min; % of EA-reagent control over plate median;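 active means mean percent activation across replicates above the confirmation screen cutoff of 4.91%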
GPR119 ag: GPR119 activation, counter-screen for GPR151 activators. shares compounds with GPR151 activ. activation, % at 11.2 µM. 6,700 tested, 0.3% active. GPR119 PathHunter beta-arrestin cells, luminescence, 90 min; 0 = compound-well median, 100 = enzyme-acceptor control;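 active means mean percent activation in the counterscreen above 29.09%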;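 further: counterscreen on off-target GPR119 to flag nonselective hits from the GPR151 activator screen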
Target sequence (Q8TDV5 whole entry, looked up): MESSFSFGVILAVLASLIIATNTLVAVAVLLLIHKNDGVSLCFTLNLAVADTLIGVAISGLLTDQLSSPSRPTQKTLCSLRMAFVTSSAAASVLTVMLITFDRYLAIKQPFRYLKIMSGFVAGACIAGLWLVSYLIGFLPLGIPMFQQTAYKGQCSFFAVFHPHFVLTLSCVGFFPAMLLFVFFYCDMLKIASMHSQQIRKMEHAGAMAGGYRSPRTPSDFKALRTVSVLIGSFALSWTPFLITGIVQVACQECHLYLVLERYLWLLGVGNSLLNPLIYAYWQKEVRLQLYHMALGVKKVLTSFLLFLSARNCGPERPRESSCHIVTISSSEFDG
A number is an active result; 0 = inactive; - = no result given.

SMILES	TEAD-YAP block	FBW7 act	GPR151 activ	MITF inh	MITF confirm	AS interf ctr	GPR151 confirm	GPR119 ag	others
CC(C)NC(=O)C1CC(=O)N(c2ccc(Cl)cc2)C1 (configuration not stated)	0	0	5.8	0	-	-	0	0
FC(F)(F)c1cccc(OCCCCNCCN2CCOCC2)c1	0	0	5.8	65	0	0	0	0
CCOC(=O)N1CCN(C(=O)C2CCN(C/C(C)=C/c3ccccc3)CC2)CC1	0	0	6.6	58	0	0	0	0
CCOc1ccccc1CN1CCC(N2CCCC2)CC1	0	0	9.2	56	0	0	0	0
CC(C)N(CCNc1nc(-c2ccccc2)nc2nc[nH]c12)C(C)C	0	0	0	0	-	-	-	-
COc1ccc(CCNC(=O)C(=O)NCCCN2CCOCC2)cc1	0	0	0	0	-	-	-	-
Cc1ccc(N2CC(C(=O)N3CCCCCC3)CC2=O)cc1 (configuration not stated)	0	0	4.9	0	-	-	0	0
Fc1ccccc1-c1cc(NCCCn2ccnc2)nc(-c2ccncc2)n1	0	0	7.5	62	34	41	0	0
O=C(O)CCCC(=O)Nc1ccccc1NC(=O)c1ccc(C(F)(F)F)cc1	0	0	0	0	-	-	-	-
COc1ccc(CN2CCN(C(=O)c3ccccc3)CC2)cc1	0	0	0	0	-	-	-	-
N#CCCN(C(=O)CN1C(=O)NC(Cc2c[nH]c3ccccc23)C1=O)c1ccccc1F (configuration not stated)	0	0	0	0	-	-	-	-
COc1ccc(OC)c(CN2CCN(Cc3ccc(C)cc3)CC2)c1	0	0	5.5	83	0	0	0	0
Cc1ccccc1OCCOCCn1cnc2ccccc21	0	0	4.9	72	0	0	0	0
CC1(C)C(=O)OC(c2cccc([N+](=O)[O-])c2)C(C)(C)C1=O (configuration not stated)	0	0	0	0	-	-	-	-
Cc1cc(NCc2ccccc2)nc(NCCN2CCOCC2)n1	0	0	6.0	0	-	-	0	0
Cc1ccc(Cl)cc1N1CCN(C(=O)c2ccc(=O)[nH]c2)CC1	0	0	0	0	-	-	-	-
O=C(CNC(=O)C12CC3CC(CC(C3)C1)C2)N1CCOCC1	0	0	0	0	-	-	-	-
Cc1cccc(C(=O)Nc2nnc(-c3ccc4c(c3)OCO4)s2)c1	0	0	0	0	-	-	-	-
Cn1nnnc1SCc1cnc(-c2ccccc2)s1	0	0	0	0	-	-	-	-
COc1cc(OC)c(C(=O)OC2CCCC2=O)cc1OC (configuration not stated)	0	0	5.2	76	67	0	0	0	AlphaScreen DR=0
CSC1=C(C#N)C(c2ccc3c(c2)OCO3)CC(=O)N1 (configuration not stated)	0	0	5.1	0	-	-	0	0
CCOC(=O)N1CC(=O)Nc2ccccc2S1(=O)=O	0	0	11	66	0	0	0	0
c1cncc(CN2CCN(Cc3cccc4ccccc34)CC2)c1	0	0	11	83	0	0	0	0
Cc1ccc(N2C(=O)c3ccccc3NC2c2cccc([N+](=O)[O-])c2)cc1 (configuration not stated)	0	0	8.6	63	77	0	0	0	AlphaScreen DR=0
CCC(=O)Nc1nc2n(n1)C(c1ccccc1)CC(c1ccc(Cl)cc1)N2 (configuration not stated)	0	0	0	0	-	-	-	-
SMILES	TEAD-YAP block	FBW7 act	GPR151 activ	MITF inh	MITF confirm	AS interf ctr	GPR151 confirm	GPR119 ag	others
COc1ccccc1CC(=O)N1CC[C@@H]2[C@H](CCCN2C(=O)c2occc2C)C1	0	0	7.3	52	0	0	0	0
COc1ccccc1/C=C/CN1CCN(Cc2ccc3c(c2)OCO3)CC1	0	0	6.1	69	0	0	0	0
COc1cc(OC)cc(-c2noc(C3CCN(S(=O)(=O)c4ccc(Cl)cc4)CC3)n2)c1	0	0	5.2	0	-	-	0	0
O=C(NCc1ccc(F)cc1)c1nnc(-c2ccccc2)o1	0	0	0	0	-	-	-	-
CCOC(=O)c1[nH]c(C)c(C(=O)Nc2ccc(F)cc2)c1C	0	0	0	0	-	-	-	-
CC(=O)c1cccc(OCCCCN2CCN(C)CC2)c1	0	0	5.1	55	0	0	0	0
CN(C)C(=O)c1ccccc1-c1ccccc1C(=O)O	0	0	0	0	-	-	-	-
CCN(CC)C(=O)C1CCCN(Cc2cc(OC)c(OC)cc2Br)C1 (configuration not stated)	0	0	0	0	-	-	-	-
Cc1cccc(NC(=O)C(=O)N/N=C/c2cccc(Cl)c2Cl)c1	0	0	0	0	-	-	-	-
Cc1ccc(NC(=O)Cn2c(=O)c(=O)n(Cc3ccccc3)c3ccc(Cl)cc32)cc1	0	0	0	0	-	-	-	-
Clc1cc2c(c3ncccc13)OCN(CCCN1CCOCC1)C2	0	0	5.2	92	102	100	0	0
O=C1Nc2ccc(S(=O)(=O)NCc3ccccc3)cc2C1=O	0	0	6.1	79	57	0	0	0	AlphaScreen DR=0
CCCN1CCC2(CC1)NC(=O)N(CC(=O)NCCc1ccccc1)C2=O	0	0	0	0	-	-	-	-
CN(CC(=O)N1CCC(Cc2ccccc2)CC1)S(=O)(=O)c1ccc2ccccc2c1	0	0	5.7	0	-	-	0	0
O=C(O)c1cc(N=Cc2ccco2)ccc1O	0	0	5.0	51	81	0	0	0	AlphaScreen DR=0
Cc1cccc(C(=O)N/N=C/c2ccccc2F)c1	0	0	0	0	-	-	-	-
CC(C)CC(=O)N1CCn2c(nc3ccccc32)C1	0	0	0	0	-	-	-	-
Cc1ccc(C(C(=O)NC2CCCC2)N(C)C)cc1 (configuration not stated)	0	0	0	0	-	-	-	-
Cc1cc(=O)oc2cc(OCC(=O)OCC(=O)Nc3ccc4c(c3)OCO4)ccc12	0	0	0	0	-	-	-	-
Cc1cc(N(CC(=O)NC2CCCCC2)S(C)(=O)=O)ccc1Br	0	0	8.1	0	-	-	0	0
COc1ccc(OC)c(NC(=O)CNC(=O)c2nn(-c3ccc(OC)cc3OC)c(=O)c3ccccc23)c1	0	0	0	0	-	-	-	-
CCN1CCN(CCOc2cc(C)ccc2C)CC1	0	0	17	65	0	0	0	0
O=C(Nc1ccc(N2CCCCC2)c(C(=O)O)c1)c1ccco1	0	0	0	0	-	-	-	-
CCc1cc(OCCCCN2CCNCC2)ccc1Cl	0	0	6.4	54	0	0	0	0
